Where “and” joins values, the source holds several entries; their conditions need not be identical. Equal entries are not always repeated. This is part of a sample that, as a whole, favours compounds with a hit. Of some 83,000 tested, about 20% had one in any assay.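 Cell lines were cultured in 96-well plates, exposed to a single compound concentration, and assessed for percent growth 48 hours later.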 Calls of active or inactive are those of the source.
Each molecule was assayed on SNB-19 CNS (assay: NCI-60 one-dose screen, 48 h (100 = growth as untreated, 0 = no growth, -100 = all killed)). Settings: 10 µM unless noted.
Procedure: Growth inhibition of the SNB-19 human tumor cell line is measured as a screen for anti-cancer activity. Cells are grown in 96 well plates and exposed to the test compound for 48 hours. Compounds are tested at a single concentration, which is 10^-5 M for most compounds. The reported endpoint is percent growth (GI% or GIPRCNT), where numbers from 0 - 100% represent growth inhibition, and numbers from -100% - 0 represent cell death. For example, a value of 40 represents 60% growth inhibition. A value of 0 means no net growth occurred over the course of the experiment. A value of -40 indicates 40% of cells at the beginning of the experiment died by the end of the experiment. A value of -100 means all cells are dead at the end of the experiment.
NCI-60 Human Tumor Cell Lines Screen was performed using the standard one-dose NCI protocol, which is described in more detail at https://dtp.cancer.gov/discovery_development/nci-60/default.htm.
Compounds with GIPRCNT values below 10 were considered active. Activity score was based on GIPRCNT using the following formula: […]
Score is 0 for GIPRCNT values of 100 or above, 50 for GIPRCNT values of 0, and 100 for GIPRCNT values of -100.
In the case of `COc1ccc(C(=O)c2cc(C(C)=O)c3c(C)cc(C)cn23)cc1`, the growth is reported as 24.8% (inactive).
In the case of `CC(C)CN1C(=O)/C(=C\C(=O)c2cc3ccccc3oc2=O)c2ccccc21`, the growth is reported as 100% (inactive).
For `NS(=O)(=O)c1ccc(Nc2nc(SCC(=O)c3ccc(F)cc3)nc3ccccc23)cc1`, the growth was 54.8% (inactive).
With `O=C1Nc2cc(-c3ccc(NS(=O)(=O)c4ccc(C(F)(F)F)cc4)cc3)ccc2/C1=C/c1ccc[nH]1` the growth was 69.9% (inactive).
For `COc1cc(CNC(=O)C[C@H](C)CCC=C(C)C)ccc1OCc1cn(-c2ccc(Cl)c(Cl)c2)nn1`, the growth was 81.3% (inactive).
`COc1ccc2[nH]c(O)c(N=NC(=O)c3ccc4nc(-c5ccc(Cl)cc5)[nH]c4c3)c2c1` was tested, and the growth was 29.6% (inactive).
In the case of `Cc1cc(N=C(N)c2ccccc2)ccc1OCCCCCCCCn1ccnc1`, the growth is reported as 19.3% (inactive).
For `CCOc1ccccc1NC(=O)N/C(N)=N/c1nc2ccccc2s1`, the growth was 14.7% (inactive).
`Fc1ccc(F)c(CNc2nc(SCCN3CCOCC3)nc3c2cnn3CC(Cl)c2ccc(Br)cc2)c1` (stereo not given) was tested, and the growth was 42.2% (inactive).
For `COc1ccc(-c2nc3ccccc3n2CC(=O)N=Nc2c(O)[nH]c3ccc(Br)cc23)cc1`, the growth was 89.3% (inactive).
In the case of `N#Cc1c(NC(=O)N2CCOCC2)n(-c2ccc(OC(F)(F)F)cc2)c2cc(F)ccc12`, the growth is reported as 117% (inactive).
For `Cc1ccc(C(=O)Nc2cc(-n3cnc(F)c3)cc(C(F)(F)F)c2)cc1C#Cc1cnc2cccnn12`, the growth was 106% (inactive).
In the case of `O=C(N=Nc1c(O)[nH]c2ccc(Br)cc12)c1ccc2nc(-c3ccc(Cl)cc3)[nH]c2c1`, the growth is reported as -27.2% (active).
For `S=C(Nc1ccc(OCc2nc3ccc(Cl)cc3[nH]2)cc1)NC1CCCCC1`, the growth was 10% (inactive).
For `COC(=O)c1c(C(=O)OC)c2ccc3c4ccccc4ccc3n2c1C(=O)C(C)Br` (stereo not given), the growth was 52.1% (inactive).
For `CC1=NN(C2=NC(=O)C(CC(=O)Nc3ccccc3C(F)(F)F)S2)C(c2ccc(N(C)C)cc2)C1` (stereo not given), the growth was 54.5% (inactive).
For `O=C1C=CC(=CC=C2N(Cc3ccc4ccccc4c3)c3ccccc3N2Cc2ccc3ccccc3c2)C=C1`, the growth was 8.3% (active) and 11.1% (inactive).
`O=C(CSc1nnc(-c2ccc(-c3nc4ccc(Cl)cc4[nH]3)cc2)o1)Nc1ccc(Br)cc1` was tested, and the growth was -17.5% (active).
In the case of `COc1ccc2[nH]c(=O)c(CSc3ccccc3Nc3nccc(-c4ccc(Cl)cc4)n3)cc2c1`, the growth is reported as 56.8% (inactive).
With `O=C1/C(=C/C=C/c2ccco2)SC(=S)N1CC(=S)C1C=CS(=O)(=O)C1` (stereo not given) the growth was 95.2% (inactive).
`Cc1ccccc1Nc1nnc(-c2c[nH]c3ccccc23)o1` was tested, and the growth was 41% (inactive).
`N#Cc1c(-c2ccc(F)cc2)nc(SCc2ccc(F)cc2)nc1N1CCNCC1` was tested, and the growth was 49.6% (inactive).
With `COc1cc(-c2ccc3ncnc(N4CCc5ccc(Cl)cc54)c3c2)cnc1Cl` the growth was 35% (inactive).
For `Cc1cccc(C)c1Nc1nnc(-c2c[nH]c3ccccc23)o1`, the growth was 97.5% (inactive).
For `CC(C)(C)C(=O)C1CC(C#N)=C2C=Cc3c(ccc4ccccc34)N21` (stereo not given), the growth was 60.1% (inactive).
For `COc1cncc(-c2ccc3ncnc(N4CCc5ccc(Cl)cc54)c3c2)c1`, the growth was 35.9% (inactive).
`CCCCCCCCCCCCCCCCCC(=O)Nc1ccc(OC)cc1` was tested, and the growth was 96.2% (inactive).
For `COc1cc(NC(=O)CSc2nnc(-c3ccc(-c4nc5ccc(Cl)cc5[nH]4)cc3)o2)cc(OC)c1OC`, the growth was 49.3% (inactive).
In the case of `Clc1ccc(-c2nc3c4c(-c5ccccc5)c(-c5ccccc5)n(Cc5ccccc5)c4ncn3n2)cc1`, the growth is reported as 8.49% (active).
For `O=C(Cn1c(/C=C/c2ccc([N+](=O)[O-])cc2)nc2ccccc2c1=O)Nc1ccccc1`, the growth was 37.2% (inactive).
With `CC[C@]12C=CCN3CC[C@]4(C(=C(C(=O)OC)C1)Nc1cc(OC)c([C@@H]5[C@H]6O[C@H]6[C@@]6(CC)CC(C(=O)OC)=C7Nc8cc(OC)ccc8[C@@]78CCN5[C@@H]68)cc14)[C@@H]32` the growth was 58.2% (inactive).
`COc1ccc(NC(=O)Cn2c(/C=C/c3ccc([N+](=O)[O-])cc3)nc3ccccc3c2=O)cc1` was tested, and the growth was 32.2% (inactive).
In the case of `O=C1Nc2cc(-c3ccc(NS(=O)(=O)c4ccc(-c5ccccc5)cc4)cc3)ccc2/C1=C/c1ccc[nH]1`, the growth is reported as 72.5% (inactive).
In the case of `COC(=O)c1cc(C(=O)CBr)n2c1ccc1c3ccccc3ccc12`, the growth is reported as 55.5% (inactive).
`Cn1cc(-c2cc3nc(-c4c[nH]c5ccccc45)cc(N)n3n2)c2ccccc21` was tested, and the growth was 18.6% (inactive).
`Cn1cc(-c2cc(N)n3nc(-c4c[nH]c5ccccc45)cc3n2)c2cc(Cl)ccc21` was tested, and the growth was -91.1% (active).
`O=C(NN1C(=O)/C(=C/C=C/c2ccc([N+](=O)[O-])o2)SC1=S)c1ccncc1` was tested, and the growth was -96.8% (active).
With `O=C(NNC(=O)c1ccc(OCc2nc3ccc(Cl)cc3[nH]2)cc1)Nc1ccc(Cl)c(C(F)(F)F)c1` the growth was 61.1% (inactive).
For `NS(=O)(=O)c1cccc(Nc2nc(SCC(=O)c3ccc(F)cc3)nc3ccccc23)c1`, the growth was 11.9% (inactive).
For `Cn1cc(-c2cc(N)n3nc(-c4c[nH]c5ccc(F)cc45)cc3n2)c2cc(Br)cnc21`, the growth was 98.3% (inactive).

— PubChem BioAssay (NCI)
